In PubChem BioAssay (EPA / NIEHS):
Inconclusive results are not listed. Active and inactive are the calls of the source. Rule for the calls: active = hit-call score of the fitted dose curve at least 0.9, where 1 is the maximum; inconclusive = response in the unintended direction; inactive = score below 0.9.

Target: Androgen receptor (Homo sapiens) (UniProt P10275)
Assay: ATG_AR_TRANS: Attagene TRANS-FACTORIAL HepG2 Assay for human Androgen Receptor (AR) (AID 2282973)
Details: HepG2 Attagene TRANS-FACTORIAL AR reporter transcription
Experimental: ATG_TRANS is a cell-based, multiplexed-readout assay that uses HepG2, a human liver cell line, with measurements taken at 24 hours after chemical dosing in a 24-well plate.ATG_AR_TRANS is one of 30 assay component(s) measured or calculated from the ATG_TRANS assay. It is designed to make measurements of mRNA induction, a form of inducible reporter, as detected with fluorescence intensity signals by Reverse transcription polymerase chain reaction (RT-PCR) and Capillary electrophoresis technology.Data from the assay component ATG_AR_TRANS was analyzed into 1 assay endpoint. This assay endpoint, ATG_AR_TRANS, was analyzed in the positive analysis fitting direction relative to DMSO as the negative control and baseline of activity. Using a type of inducible reporter, measures of mRNA for gain-of-signal activity can be used to understand the reporter gene at the transcription factor-level as they relate to the gene AR. Furthermore, this assay endpoint can be referred to as a primary readout, because this assay has produced multiple assay endpoints where this one serves a reporter gene function. To generalize the intended target to other relatable targets, this assay endpoint is annotated to the nuclear receptor intended target family, where the subfamily is steroidal.
Human liver HepG2 cells are transiently transfected with multiple reporter transcription units (MRTUs) in 6-well plates using FuGene 6 reagent (Roche; 3 ml FuGene/1 mg DNA). The MRTU constructs are regulated by a cis-regulating element (promoter). […] A major difference between the CIS and TRANS system is that in CIS activities of endogenous TFs are measured, whereas the TRANS assay evaluates changes in activities of exogenous, chimeric NR-Gal4 proteins. […] At the end of 24 hour incubation, total RNA was isolated using TriZol reagent (Invitrogen). The isolated RNA is then reverse-transcribed using oligo(dT) primer and Mo-MLV reverse transcriptase (Invitrogen) with DNAse I (Ambion) treatment for 30 min. The one-tenth of the produced cDNA was amplified by PCR using Taq DNA polymerase (Invitrogen) and two reporter sequence-specific primers. The PCR products were fluorescently labeled by primer extension with 6-arboxyfluorescein (6-FAM) 5'-labeled reporter sequence-specific primer (2 min at 95 C, 20 s at 68 C and 10 min at 72 C) and these products were digested with 5U of HpaI (New England Biolabs) for 2h at 37 C. The fragments were purified using Qiaquick PCR columns (Qiagen), analyzed on an ABI 3130xL genetic analyzer (Applied Biosystems) with peak positions identified by using a set of X-rhodamine (ROX)-labeled MapMarker1000 molecular weight standards (BioVentures). The raw capillary electrophoresis data was processed using Attagraph software (Attagene).

Androgen receptor (Homo sapiens), sequence (P10275 whole entry, looked up): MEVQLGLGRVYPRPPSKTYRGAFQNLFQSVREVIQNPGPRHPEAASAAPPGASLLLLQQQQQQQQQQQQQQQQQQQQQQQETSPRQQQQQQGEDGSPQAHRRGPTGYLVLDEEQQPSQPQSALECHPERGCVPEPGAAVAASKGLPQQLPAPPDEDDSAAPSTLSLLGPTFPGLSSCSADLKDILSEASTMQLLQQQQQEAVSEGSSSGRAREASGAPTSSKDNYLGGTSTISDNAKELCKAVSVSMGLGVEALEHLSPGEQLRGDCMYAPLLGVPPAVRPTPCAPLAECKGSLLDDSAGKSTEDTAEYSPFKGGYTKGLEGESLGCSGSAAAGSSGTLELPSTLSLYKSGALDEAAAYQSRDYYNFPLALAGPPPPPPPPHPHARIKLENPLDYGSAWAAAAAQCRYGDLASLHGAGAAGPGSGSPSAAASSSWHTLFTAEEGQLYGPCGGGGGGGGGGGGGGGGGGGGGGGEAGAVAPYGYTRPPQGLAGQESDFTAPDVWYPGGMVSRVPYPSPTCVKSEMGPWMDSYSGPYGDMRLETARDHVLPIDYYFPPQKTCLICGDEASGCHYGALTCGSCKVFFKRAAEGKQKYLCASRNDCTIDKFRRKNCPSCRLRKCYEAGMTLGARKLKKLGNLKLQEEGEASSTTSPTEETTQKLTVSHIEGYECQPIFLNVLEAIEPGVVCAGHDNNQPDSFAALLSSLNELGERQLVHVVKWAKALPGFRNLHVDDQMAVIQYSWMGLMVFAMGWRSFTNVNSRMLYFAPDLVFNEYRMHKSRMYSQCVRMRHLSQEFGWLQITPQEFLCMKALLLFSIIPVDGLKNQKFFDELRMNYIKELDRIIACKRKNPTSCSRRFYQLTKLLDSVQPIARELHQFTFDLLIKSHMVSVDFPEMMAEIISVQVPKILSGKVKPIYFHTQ

Compound	outcome
COP(=O)(OC)OC	inactive
Cl/C=C\C[N+]12CN3CN(CN(C3)C1)C2	inactive
CN(CCCC(=O)c1cccnc1)N=O	inactive
COP(=S)(OC)Oc1cc(Cl)c(Cl)cc1Cl	inactive
O=C1C2(Cl)C3(Cl)C4(Cl)C(Cl)(Cl)C5(Cl)C3(Cl)C1(Cl)C5(Cl)C24Cl (centres undefined)	inactive
CCSC(C)CC1CC(=O)C(C(CC)=NOC/C=C/Cl)=C(O)C1 (centres undefined)	inactive
Cc1ccccc1C(=O)Nc1cccc(OC(C)C)c1	inactive
O=c1[nH]c(=O)[nH]c(=O)[nH]1	inactive
CCc1ccccc1C	inactive
Cc1ccc2ccccc2c1C	inactive
COP(=S)(OC)Oc1ccc(Sc2ccc(OP(=S)(OC)OC)cc2)cc1	inactive
CCCCCCCCc1ccc(O)cc1	inactive
CC(C)CCCCCCOC(=O)c1ccccc1C(=O)OCCCCCCC(C)C	inactive
Oc1c(I)cc(I)cc1I	inactive
CCC1(c2ccc(N)cc2)CCC(=O)NC1=O (centres undefined)	inactive
O=C(c1ccccc1)C(Cl)Cl	inactive
C=CC(=O)OCCCCCC(C)C	inactive
CC12CC1(C)C(=O)N(c1cc(Cl)cc(Cl)c1)C2=O (centres undefined)	inactive
COP(=S)(OC)Oc1ccc(S(=O)(=O)N(C)C)cc1	inactive
c1cc[c]([Hg][c]2ccccc2)cc1	inactive
Clc1ccc(COC(Cn2ccnc2)c2ccc(Cl)cc2Cl)cc1 (centres undefined)	inactive
COP(=O)(OC)O/C(=C\Cl)c1cc(Cl)c(Cl)cc1Cl	inactive
CCC(=O)C(CC(C)N(C)C)(c1ccccc1)c1ccccc1 (centres undefined)	inactive
C[C@H]1CCCC(=O)CCC/C=C/c2cc(O)cc(O)c2C(=O)O1	inactive
O=CC=O	inactive
COS(=O)(=O)c1ccc(C)cc1	inactive
CC(C)(C)CC(C)(C)c1ccc(O)cc1	inactive
Cc1cc(=O)[nH]o1	inactive
CCOP(=S)(OCC)Oc1nc(Cl)c(Cl)cc1Cl	inactive
